# For some of these results: Entries with a potency or affinity are not part of this list. Activity calls are given as the source filed them.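 The calls were made as follows, unless noted: active = calcium signal ratio cut to more than 3 SD under the fully stimulated control mean yet still positive, in both repeats and the primary screen; inactive = the rest.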
# Columns and labels:
# [1] = test system: TRPC4 beta (transient receptor potential cation channel C4), mouse; assay: activators of mouse TRPC4 channel, confirmation, cell-based, Fluo4 calcium, HEK293 TRPC4beta/mu-opioid, duplicates, 10 µM (AID 2426;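 active = fluorescence ratio normalized to control raised more than 50% in primary screen plus both repeat runs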); conditions: Fluo4 calcium fluorescence, at 10 µM; hits give high values
# [2] = test system: transient receptor potential cation channel C4 beta (TRPC4), mouse; assay: activators of mouse TRPC4 channel, confirmation, cell-based, second round, Fluo4, HEK293 TRPC4beta/mu-opioid, 1 µM (AID 2461;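 active = primary screen active and over 50% activation in each of two duplicate runs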); conditions: Fluo4 calcium fluorescence, at 1 µM; hits give high values
# [3] = test system: TRPC4 (transient receptor potential cation channel C4 beta), mouse; assay: positive allosteric modulators of mouse TRPC4, confirmation, cell-based, second round, Fluo-4, HEK293 TRPC4beta/mu-opioid, 1 µM (AID 2554;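 active = primary screen hit whose fluorescence ratio, in both repeats, exceeds the weak agonist control mean by 3 SD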); conditions: DAMGO EC20, Fluo-4 calcium flux, at 1 µM; hits give high values
# [4] = test system: TRPC4 beta (transient receptor potential cation channel C4), mouse; assay: positive allosteric modulators of mouse TRPC4, confirmation, cell-based, Fluo-4, HEK293 TRPC4beta/mu-opioid (AID 2555;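 active = primary screen hit whose calcium fluorescence ratio, in both repeats, exceeds the weak agonist control mean by 3 SD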); conditions: DAMGO EC20, Fluo-4 calcium flux, at 10 µM; hits give high values
# [5] = target: Short transient receptor potential channel 4 (Mus musculus) (UniProt Q9QUQ5); assay: inhibitors of mouse TRPC4 channel, confirmation, cell-based, Fluo4, HEK293 TRPC4beta/mu-opioid (AID 2636;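 active = calcium signal cut by more than 3 SD below the full-agonist control yet still positive, in both repeats and the earlier primary screen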); conditions: DAMGO, Fluo4 calcium flux, at 10 µM; hits give high values
# [6] = target: Short transient receptor potential channel 4 (Mus musculus) (UniProt Q9QUQ5); assay: inhibitors of mouse TRPC4 channel, confirmation, cell-based, second round, Fluo4, HEK293 TRPC4beta/mu-opioid, 1 µM (AID 2637); conditions: Fluo4 calcium flux, DAMGO, at 1 µM; hits give high values;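 as to inhibition: percent of integrated ratio relative to wells lacking test compound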
# [7] = target: Short transient receptor potential channel 4 (Mus musculus) (UniProt Q9QUQ5); assay: mouse TRPC4 channel activators, dose response, cell-based, HEK293 TRPC4/mu-opioid, Fluo-4 calcium (AID 434937;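 active = primary screen activator hit with a dose response curve and TRPC4 channel activation at any tested dose; inactive = no activation, no dose response, or not a primary hit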); conditions: HEK293 TRPC4 cells, Fluo-4 calcium fluorescence ratio; series mostly up to 20 µM
# [8] = target: Short transient receptor potential channel 4 (Mus musculus) (UniProt Q9QUQ5); assay: TRPC4 positive allosteric modulators, dose response, cell-based, HEK293 TRPC4/mu-opioid, Fluo-4 calcium, EC20 DAMGO (AID 434941;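 active = earlier screen potentiator hit that boosts the TRPC4 ion channel at some dose, with a dose response; inactive = no potentiation, no dose response, or not a prior hit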;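 also: calcium entry triggered by an EC20 dose of DAMGO at the co-expressed mu-opioid receptor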); conditions: HEK293 TRPC4/mu-opioid cells, Fluo-4 calcium fluorescence; series mostly up to 20 µM
# [9] = target: Short transient receptor potential channel 6 (Mus musculus) (UniProt Q61143); assay: inhibition of mouse TRPC6 channel, confirmation, selectivity assay for TRPC4 inhibitor project, cell-based, HEK293, membrane potential dye, duplicate (AID 434948;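 active = active in primary screen and both duplicates, each dropping signal beyond three positive-control SD with fluorescence still positive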); conditions: HEK293 TRPC6, membrane potential dye fluorescence, at 10 µM, stimulated with maximal-effect acetylcholine; hits give high values
# [10] = target: Short transient receptor potential channel 6 (Mus musculus) (UniProt Q61143); assay: activation of mouse TRPC6 channel, confirmation, selectivity assay for TRPC4 activator project, cell-based, HEK293, membrane potential dye, duplicate (AID 434950;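 active = membrane potential signal rise above negative control mean plus 3 SD in both duplicates, also active in the earlier TRPC4 screen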); conditions: HEK293 TRPC6, membrane potential fluorescence, at 10 µM; hits give high values
# [11] = target: Short transient receptor potential channel 6 (Mus musculus) (UniProt Q61143); assay: TRPC6 potentiation by TRPC4 potentiator hits, confirmation, selectivity assay for TRPC4 potentiator project, HEK293 cells, membrane potential dye, duplicate (AID 434952;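 active = compound raising the membrane signal above positive-control mean plus 3 SD in both repeats, and a primary screen hit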); conditions: HEK293 TRPC6, membrane potential dye fluorescence, at 10 µM, maximal acetylcholine added after compound; hits give high values
# [12] = target: Short transient receptor potential channel 4 (Mus musculus) (UniProt Q9QUQ5); assay: calcium flux activators in TRPC4/5HT1a cells, counter-screen for TRPC4 activator project, cell-based, second counter screen, HEK293 TRPC4/5HT1a, Fluo-4 (AID 434977;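 active = calcium signal rise above buffer-control mean plus 5 SD in both duplicates, and also a hit in the primary screen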); conditions: Fluo-4 calcium flux, at 10 µM; hits give high values
# [13] = calcium flux inhibitors in TRPC4/5HT1a cells, confirmation, counter-screen for TRPC4 inhibitor project, cell-based, second counter screen, HEK293 TRPC4/5HT1a, Fluo-4 (AID 434978;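 active = primary screen active whose calcium signal fell more than 3 SD beyond the full-serotonin control mean in both duplicate plates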;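 as to outcome: serotonin given first at submaximal then at maximal dose after compound preincubation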); conditions: Fluo-4 calcium flux, at 10 µM, serotonin added to trigger calcium flux; hits give high values
# [14] = test system: TRPC4 (mouse), co-expressed with 5HT1a in HEK293; assay: calcium flux potentiators in TRPC4/5HT1a cells, confirmation, counter-screen for TRPC4 potentiator project, cell-based, second counter screen, HEK293 TRPC4/5HT1a, Fluo-4 (AID 434979;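 active = signal rise over 3 SD above mean of control wells given weak agonist, in both repeats and first screen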); conditions: Fluo-4 calcium flux, at 10 µM, serotonin added at its EC20 dose; hits give high values
# [15] = calcium flux activation in mu-opioid HEK293 cells, confirmation, counter-screen for TRPC4 activator project, cell-based, HEK293 mu-opioid receptor line (AID 449723;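 active = hit in primary screen, with calcium signal over 5 SD above buffer well mean in both duplicates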;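 also: counter screen cells carry the mu-opioid receptor alone and lack TRPC4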); conditions: Fluo-4 calcium fluorescence, at 10 µM; hits give high values
# [16] = calcium flux enhancement in mu-opioid HEK293 cells, confirmation, counter-screen for TRPC4 allosteric potentiator project, cell-based, HEK293 mu-opioid receptor line (AID 449724;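 active = calcium signal rise more than 3 SD above the low-dose agonist control mean, in both duplicate plates and the primary screen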); conditions: Fluo-4 calcium flux, at 10 µM, compound added before EC20 DAMGO stimulus; hits give high values
# Chain of Short transient receptor potential channel 4 (Mus musculus) (Q9QUQ5 whole entry, looked up): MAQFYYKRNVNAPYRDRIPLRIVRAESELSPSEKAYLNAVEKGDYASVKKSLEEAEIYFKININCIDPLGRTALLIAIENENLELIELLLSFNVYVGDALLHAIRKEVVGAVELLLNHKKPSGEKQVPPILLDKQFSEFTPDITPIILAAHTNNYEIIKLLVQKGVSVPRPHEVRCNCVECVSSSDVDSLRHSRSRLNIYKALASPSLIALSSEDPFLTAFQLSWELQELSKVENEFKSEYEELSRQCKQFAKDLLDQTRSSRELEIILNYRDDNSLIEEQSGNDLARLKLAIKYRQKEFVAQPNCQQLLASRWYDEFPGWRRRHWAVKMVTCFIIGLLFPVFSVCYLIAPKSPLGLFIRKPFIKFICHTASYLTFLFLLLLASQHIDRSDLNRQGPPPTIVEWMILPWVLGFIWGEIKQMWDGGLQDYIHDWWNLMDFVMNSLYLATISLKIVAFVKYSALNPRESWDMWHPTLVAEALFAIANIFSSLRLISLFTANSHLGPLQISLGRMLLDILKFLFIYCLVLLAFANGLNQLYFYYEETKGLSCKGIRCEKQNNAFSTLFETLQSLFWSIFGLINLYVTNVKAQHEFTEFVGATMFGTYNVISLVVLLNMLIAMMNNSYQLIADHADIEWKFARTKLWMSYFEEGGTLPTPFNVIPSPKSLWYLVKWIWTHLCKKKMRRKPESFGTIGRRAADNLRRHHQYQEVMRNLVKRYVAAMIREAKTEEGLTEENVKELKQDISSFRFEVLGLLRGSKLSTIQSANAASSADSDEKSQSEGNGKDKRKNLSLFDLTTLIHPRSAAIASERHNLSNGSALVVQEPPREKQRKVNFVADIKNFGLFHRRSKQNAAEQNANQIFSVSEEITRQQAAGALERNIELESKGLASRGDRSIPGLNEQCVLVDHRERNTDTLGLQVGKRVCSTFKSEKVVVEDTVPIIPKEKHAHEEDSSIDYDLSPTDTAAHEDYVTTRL
# Chain of Short transient receptor potential channel 6 (Mus musculus) (Q61143 whole entry, looked up): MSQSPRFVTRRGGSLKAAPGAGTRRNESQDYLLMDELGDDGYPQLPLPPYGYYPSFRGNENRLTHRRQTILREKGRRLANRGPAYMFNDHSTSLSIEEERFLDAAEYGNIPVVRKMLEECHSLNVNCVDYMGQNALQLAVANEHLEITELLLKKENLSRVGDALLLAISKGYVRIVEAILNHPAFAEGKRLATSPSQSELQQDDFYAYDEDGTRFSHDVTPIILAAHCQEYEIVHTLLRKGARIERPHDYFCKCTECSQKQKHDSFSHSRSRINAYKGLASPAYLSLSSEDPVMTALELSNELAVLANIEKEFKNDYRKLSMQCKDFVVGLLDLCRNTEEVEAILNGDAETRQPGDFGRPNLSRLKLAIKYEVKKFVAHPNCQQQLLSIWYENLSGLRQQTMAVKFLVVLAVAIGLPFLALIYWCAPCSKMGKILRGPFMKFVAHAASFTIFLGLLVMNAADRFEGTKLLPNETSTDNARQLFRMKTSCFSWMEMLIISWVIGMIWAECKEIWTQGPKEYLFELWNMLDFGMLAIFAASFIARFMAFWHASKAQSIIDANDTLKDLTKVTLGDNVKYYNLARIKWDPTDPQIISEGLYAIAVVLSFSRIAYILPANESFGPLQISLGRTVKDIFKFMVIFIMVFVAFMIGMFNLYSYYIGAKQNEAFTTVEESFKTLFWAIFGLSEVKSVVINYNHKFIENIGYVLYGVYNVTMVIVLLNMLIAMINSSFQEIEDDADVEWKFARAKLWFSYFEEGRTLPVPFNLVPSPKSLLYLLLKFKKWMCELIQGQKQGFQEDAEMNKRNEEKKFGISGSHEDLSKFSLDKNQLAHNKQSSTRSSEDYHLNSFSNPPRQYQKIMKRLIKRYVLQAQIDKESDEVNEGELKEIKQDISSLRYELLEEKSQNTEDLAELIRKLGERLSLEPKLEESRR
Structure (SMILES),outcome [1],outcome [2],outcome [3],outcome [4],inhibition [5],outcome [6],outcome [7],outcome [8],outcome [9],outcome [10],outcome [11],outcome [12],inhibition [13],outcome [14],outcome [15],outcome [16],inhibition [6],outcome [13],inhibition [9],outcome [5]
CCn1cc(CN2CCCC(CO)(Cc3cccc(Cl)c3)C2)cn1 (stereo unspecified),inactive,inactive,inactive,inactive,94% (active),inactive,inactive,inactive,inactive,inactive,inactive,inactive,38.8% (active),inactive,inactive,inactive,,,,
Cc1cccc(C)c1N1CCc2cn[nH]c21,inactive,inactive,inactive,inactive,84% (active),inactive,inactive,inactive,inactive,inactive,inactive,inactive,31.5% (active),inactive,inactive,inactive,,,,
COCCn1c(SCC(=O)Nc2ccccc2OC)nc2c([nH]c3ccccc32)c1=O,inactive,inactive,inactive,inactive,71% (active),inactive,inactive,inactive,inactive,inactive,inactive,inactive,36.6% (active),inactive,inactive,inactive,,,,
O=C(Nc1ccccc1Oc1cccnc1)C1CCCN(Cc2cccc(Cl)c2)C1 (stereo unspecified),inactive,inactive,inactive,inactive,89% (active),inactive,inactive,inactive,inactive,inactive,inactive,inactive,33.5% (active),inactive,inactive,inactive,,,,
Cc1ccc(N2CCN(C(=O)c3ccccc3F)CC2)c(C)c1,inactive,inactive,inactive,inactive,84% (active),,inactive,inactive,inactive,inactive,inactive,inactive,26.6% (active),inactive,inactive,inactive,41% (active),,,
O=C(COc1ccc(F)cc1)c1c(O)cc(O)cc1O,inactive,inactive,inactive,inactive,84% (active),inactive,inactive,inactive,inactive,inactive,inactive,inactive,36.3% (active),inactive,inactive,inactive,,,,
CCCCc1nc(SCCOC)c2c(=O)n(C)c(=O)n(C)c2n1,inactive,inactive,inactive,inactive,88% (active),inactive,inactive,inactive,inactive,inactive,inactive,inactive,12.3% (active),inactive,inactive,inactive,,,,
OCCNc1nc(NCc2ccccc2)c2ccccc2n1,inactive,inactive,inactive,inactive,96% (active),,inactive,inactive,inactive,inactive,inactive,inactive,21.4% (active),inactive,inactive,inactive,61% (active),,,
CCOC(=O)C1CCN(C2CCN(C(=O)c3oc4c(C)c(C)ccc4c3C)CC2)CC1,inactive,inactive,inactive,inactive,95% (active),inactive,inactive,inactive,inactive,inactive,inactive,inactive,,inactive,inactive,inactive,,inactive,,
Cc1cc(-c2cn3ccccc3n2)c(C)n1-c1ccccc1,inactive,inactive,inactive,inactive,101% (active),,inactive,inactive,inactive,inactive,inactive,inactive,,inactive,inactive,inactive,40% (active),inactive,,
CCCn1c(=N)n(CC(=O)C(C)(C)C)c2ccccc21,inactive,inactive,inactive,inactive,92% (active),inactive,inactive,inactive,inactive,inactive,inactive,inactive,42.4% (active),inactive,inactive,inactive,,,,
OCC1(CCc2ccccc2)CCN(Cc2cc(Cl)ccc2O)CC1,inactive,inactive,inactive,inactive,79% (active),inactive,inactive,inactive,inactive,inactive,inactive,inactive,,inactive,inactive,inactive,,inactive,,
CCOC(=O)c1oc2ccccc2c1CN1CCCCC1,inactive,inactive,inactive,inactive,91% (active),inactive,inactive,inactive,inactive,inactive,inactive,inactive,34.9% (active),inactive,inactive,inactive,,,,
CCc1c(C(=O)N2CCCN(C)CC2)csc1C,inactive,inactive,inactive,inactive,63% (active),,inactive,inactive,inactive,inactive,inactive,inactive,,inactive,inactive,inactive,44% (active),inactive,,
COc1ccc(CNC(=O)CN(C)Cc2ccccc2F)cc1OC,inactive,inactive,inactive,inactive,86% (active),inactive,inactive,inactive,inactive,inactive,inactive,inactive,34.9% (active),inactive,inactive,inactive,,,,
Clc1ccc(COc2ccccc2CNCc2cccnc2)cc1,inactive,inactive,inactive,inactive,94% (active),inactive,inactive,inactive,inactive,inactive,inactive,inactive,27.8% (active),inactive,inactive,inactive,,,,

Structure (SMILES),outcome [1],outcome [2],outcome [3],outcome [4],inhibition [5],outcome [6],outcome [7],outcome [8],outcome [9],outcome [10],outcome [11],outcome [12],inhibition [13],outcome [14],outcome [15],outcome [16],inhibition [6],outcome [13],inhibition [9],outcome [5]
COc1ccc(-c2csc(NC(=O)Cc3cccc4ccccc34)c2C(=O)O)cc1,inactive,inactive,inactive,inactive,90% (active),inactive,inactive,inactive,inactive,inactive,inactive,inactive,40.2% (active),inactive,inactive,inactive,,,,
CCOC(=O)c1c(-c2cccc(C)c2)csc1NC(=O)C1CC=CCC1C(=O)O (stereo unspecified),inactive,inactive,inactive,inactive,89% (active),inactive,inactive,inactive,inactive,inactive,inactive,inactive,46.1% (active),inactive,inactive,inactive,,,,
N=c1sccn1CC(=O)Nc1ccccc1Oc1ccccc1,inactive,inactive,inactive,inactive,92% (active),,inactive,inactive,,inactive,inactive,inactive,34.6% (active),inactive,inactive,inactive,48% (active),,48% (active),
O=C(CN1CCCCC1)N=Nc1c(O)[nH]c2ccccc12,inactive,inactive,inactive,inactive,80% (active),inactive,inactive,inactive,inactive,inactive,inactive,inactive,33.5% (active),inactive,inactive,inactive,,,,
COc1nc(N=C(N)N)nc2ccc(C)cc12,inactive,inactive,inactive,inactive,96% (active),inactive,inactive,inactive,,inactive,inactive,inactive,21.1% (active),inactive,inactive,inactive,,,46.5% (active),
CC(C)c1nc(CNC(=O)CC2C(=O)NCCN2Cc2ccc(F)cc2Cl)cs1 (stereo unspecified),inactive,inactive,inactive,inactive,92% (active),inactive,inactive,inactive,inactive,inactive,inactive,inactive,,inactive,inactive,inactive,,inactive,,
COC(=O)C1=C(C)N(Cc2ccccc2)C(=S)N[C@H]1c1ccccc1,inactive,inactive,inactive,inactive,73% (active),inactive,inactive,inactive,inactive,inactive,inactive,inactive,25.6% (active),inactive,inactive,inactive,,,,
Cn1c(-c2ccc(F)cc2)cnc1NCc1ccc(F)cc1,inactive,inactive,inactive,inactive,90% (active),,inactive,inactive,inactive,inactive,inactive,inactive,22.5% (active),inactive,inactive,inactive,68% (active),,,
O=C(c1ccc2c(c1)OCO2)C1CCCN(Cc2ccccc2OC(F)F)C1 (stereo unspecified),inactive,inactive,inactive,inactive,89% (active),inactive,inactive,inactive,inactive,inactive,inactive,inactive,41.6% (active),inactive,inactive,inactive,,,,
Cc1cc(/C=C2/C(=N)N3C(=NC2=O)SN=C3S(C)(=O)=O)c(C)n1-c1ccccc1F,inactive,inactive,inactive,inactive,,inactive,inactive,inactive,inactive,inactive,inactive,inactive,,inactive,inactive,inactive,,inactive,,inactive
Cc1nc2ccccc2n1CC(O)COc1ccccc1Cl (stereo unspecified),inactive,inactive,inactive,inactive,72% (active),,inactive,inactive,inactive,inactive,inactive,inactive,,inactive,inactive,inactive,40% (active),inactive,,
O=C(O)c1cc(NN=C2c3ccccc3-c3ccccc32)ccc1Cl,inactive,inactive,inactive,inactive,98% (active),inactive,inactive,inactive,,inactive,inactive,inactive,11.8% (active),inactive,inactive,inactive,,,32% (active),
COc1ccc(C2CC(c3ccccc3)Nc3nc(NC(=O)c4cccs4)nn32)cc1 (stereo unspecified),inactive,inactive,inactive,inactive,95% (active),inactive,inactive,inactive,inactive,inactive,inactive,inactive,,inactive,inactive,inactive,,inactive,,
O=C(COC(=O)c1cccc([N+](=O)[O-])c1)c1ccc2c(c1)OCO2,inactive,inactive,inactive,inactive,89% (active),,inactive,inactive,inactive,inactive,inactive,inactive,25.3% (active),inactive,inactive,inactive,59% (active),,,
C=CCn1cnc2scc(-c3ccc(CC)cc3)c2c1=O,inactive,inactive,inactive,inactive,57% (active),inactive,inactive,inactive,inactive,inactive,inactive,inactive,,inactive,inactive,inactive,,inactive,,

# Reference: PubChem BioAssay
